MITF primary = inhibitors of human MITF; O75030; AlphaScreen MITF homodimerization, bead proximity signal; inhibition, % at 2.6 µM; 650,000 tested, 0.91% active; AID 1259374; in the data active = inhibition above about 50%;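 note: 0% = vehicle wells with protein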
Target sequence (O75030 whole entry, looked up): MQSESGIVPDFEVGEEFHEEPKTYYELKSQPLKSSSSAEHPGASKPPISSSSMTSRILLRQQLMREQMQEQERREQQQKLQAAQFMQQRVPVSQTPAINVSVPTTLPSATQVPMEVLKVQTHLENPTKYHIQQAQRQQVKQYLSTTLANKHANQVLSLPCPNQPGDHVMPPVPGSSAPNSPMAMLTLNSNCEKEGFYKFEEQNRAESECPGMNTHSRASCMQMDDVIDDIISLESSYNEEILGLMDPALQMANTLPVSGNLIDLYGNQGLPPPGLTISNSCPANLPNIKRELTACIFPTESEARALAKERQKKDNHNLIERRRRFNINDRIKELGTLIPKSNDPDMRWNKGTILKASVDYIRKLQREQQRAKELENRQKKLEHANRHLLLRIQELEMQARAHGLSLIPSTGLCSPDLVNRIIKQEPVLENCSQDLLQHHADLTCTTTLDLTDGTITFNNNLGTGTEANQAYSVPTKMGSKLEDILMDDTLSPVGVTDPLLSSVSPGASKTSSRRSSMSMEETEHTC
FBW7 activator = activators of human E3 ligase FBW7; Q969H0; AlphaScreen FBW7–phospho-cyclin E peptide binding, activator screen; normalized activity (activation), % at 26.1 µM; 650,000 tested, 0.13% active; in the data active = normalized activity above about 1.9%;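 note: purified mutant Fbw7 with reduced substrate affinity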
GPR151 ag = human GPR151 activation | Q8TDV0 | activation, % at 11.2 µM | PathHunter beta-arrestin GPR151 cells, luminescence | 650,000 tested, 1% active; in the data active = activation above about 4.9%;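 note: 0% = median of compound wells and 100% = cells with positive control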
TEAD-YAP inh = TEAD-YAP interaction inhibition | 640,000 tested, 1.4% active | HEK-TIYL cells, TEAD-Gal4/YAP UAS-luciferase luminescence | inhibition, % at 9.12 µM; in the data active = inhibition above about 32%;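 note: 0% = median of test compound wells and 100% = reference inhibitor wells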
GPR151 confirm = confirmation of human GPR151 activators; shares compounds with GPR151 ag; GPR151 PathHunter beta-arrestin cells, luminescence, 90 min; % of EA-reagent control over plate median; activation, % at 11.2 µM; 6,700 tested, under 10 active; AID 1508609;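 active = mean percent activation across replicates above the confirmation screen cutoff of 4.91%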
GPR119 ag = counter-screen for GPR151 activators: effect on human GPR119; shares compounds with GPR151 ag; GPR119 PathHunter beta-arrestin cells, luminescence, 90 min; 0 = compound-well median, 100 = enzyme-acceptor control; activation, % at 11.2 µM; 6,700 tested, 0.3% active;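 active = mean percent activation in the counterscreen above 29.09%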;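 note: counterscreen on off-target GPR119 to flag nonselective hits from the GPR151 activator screen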
The depositor's hits bear a star; nt = no result shown; ! = not confirmed by another sample. In the library only some 3.5% were active in any assay of this set; here they are far more common.

SMILES	MITF primary	FBW7 activator	GPR151 ag	TEAD-YAP inh	GPR151 confirm	GPR119 ag
Cc1ccc(Nc2ncnc3sc4c(c23)CCCC4)cc1	16.6	0.1	20.0*	5.1	0.8	-2.5
Cc1nc(CCNC(=O)CC2C(=O)NCCN2Cc2cccc3ccccc23)sc1C (centres undefined)	5.5	0.0	5.5*	-0.9	0.7	2.0
O=C(Nc1cccc(-c2nc3ccccc3s2)c1)c1ccc(N2C(=O)CCC2=O)cc1	1.8	0.0	7.4*	-1.9	-0.8	1.6
COc1cc(Nc2nc(-c3ccc(C(=O)N4CCN(C)CC4)cc3)nc3c2ncn3-c2ccsc2)cc(OC)c1OC	20.9	-0.1	-0.1	-0.8	nt	nt
CCNC(=O)/C(=C\c1ccc(OC)cc1)NC(=O)c1ccc(Br)cc1	10.9	0.1	5.1*	6.0	-0.2	3.3
O=C(COc1ccc(Cl)cc1)NCC(c1ccco1)N1CCOCC1 (centres undefined)	-0.4	-0.4	6.2*	12.7	1.8	3.4
COc1cc(C=C2C(=O)N(C)C(=S)N(C)C2=O)ccc1OCc1ccc(C(=O)O)cc1	-10.6	-0.5	-1.3	-24.6	nt	nt
CCc1ccccc1N(C(=O)c1ccc(Br)cc1)C1C=CS(=O)(=O)C1 (centres undefined)	0.9	0.2	1.8	-0.5	nt	nt
O=C(Cc1ccc(F)cc1)Nc1ccc(-n2ncc3ccc(-c4nn[nH]n4)cc32)cc1	2.7	-0.6	5.0*	-6.9	-0.1	4.2
CCOC(=O)CN(c1ccccc1Cl)S(=O)(=O)c1ccc(F)cc1	-2.0	0.0	22.7*	6.9	0.1	4.7
NC(=O)c1ccccc1NC(=O)CCn1c(=S)oc2ccccc21	15.1	-0.1	7.8*	-0.5	-0.9	-3.3
CC(C)(C)C(=O)Nc1nnc(SCC(N)=O)s1	5.2	-0.2	5.2*	-7.5	-1.7	-1.6
O=C(Nc1ccc([N+](=O)[O-])cc1Cl)C1(c2ccccc2)CCOCC1	15.2	-0.2	2.5	9.0	nt	nt
CCOCCCNC(=O)C(NC(=O)C1CCC(=O)N1)c1ccccc1 (centres undefined)	-11.5	0.0	5.6*	-2.3	0.2	16.1
Cc1ccc(C(=O)c2sc3nc4c(cc3c2N)CCCC4)cc1	1.9	0.0	-0.7	-3.4	nt	nt
N#C/C(=C\c1ccc(OCC(=O)O)cc1)C(N)=S	4.4	0.5	6.4*	-6.3	-0.3	-5.0
CC(C)(C)n1nc2c(c1NC(=O)c1cccc(F)c1)CSC2	-2.9	0.3	0.0	8.4	nt	nt
CC(=O)Nc1ccc(NC(=O)C2CCN(c3nn4c(=O)cc(C)nc4s3)CC2)cc1	4.3	0.4	-0.2	-0.4	nt	nt
CCOc1ccccc1NC(=O)C1(C)CC2c3ccccc3C1c1ccccc12 (centres undefined)	14.7	0.1	0.0	-2.0	nt	nt
NC(=O)C1CCN(C(=O)C(=O)c2cn(CC(=O)N3CCCCCC3)c3ccccc23)CC1	-18.1	0.0	6.2*	0.3	-0.6	-2.2
CC(C)N1C(=O)C(O)(CC(=O)c2ccc3ccccc3c2)c2ccccc21 (centres undefined)	5.9	-0.1	6.2*	1.9	-1.1	-8.8
CC(=O)Nc1ccc(/C=C(\c2nc3ccccc3[nH]2)S(=O)(=O)c2ccccc2)cc1	6.1	0.0	6.6*	-2.8	-0.1	2.8
CC(C)COC(=O)Nc1nnc(C(C)C)s1	-7.4	0.1	13.2*	-73.6	0.4	6.8
COc1ccn2c(C3CCNCC3)nc(-c3ccc4c(c3)OCO4)c2c1	-11.1	0.1	0.5	-54.5	nt	nt
CC(C)=CCN1CCN(Cc2ccc3nonc3c2)CC1CCO (centres undefined)	2.7	0.1	5.4*	3.0	-0.8	-19.9
SMILES	MITF primary	FBW7 activator	GPR151 ag	TEAD-YAP inh	GPR151 confirm	GPR119 ag
CCOc1ccc(S(=O)(=O)Nc2ccc3oc(C)c(C(=O)OC)c3c2)cc1	18.5	0.4	8.9*	62.7*	0.1	15.5
CCCOc1ccc(OCC(=O)c2[nH]c(C)c(C(C)=O)c2C)cc1	14.9	0.1	0.1	29.7	nt	nt
Cc1cccc(NC(=O)CSc2nc3ccccc3s2)c1C	6.5	-0.1	1.9	-6.9	nt	nt
COc1ccc(OC)c(C(=O)c2oc3ccc(Cl)cc3c2NC(C)=O)c1	-5.5	0.0	0.5	7.5	nt	nt
COC(=O)Cc1c(C)c2ccc(OC(=O)c3ccco3)cc2oc1=O	7.5	0.0	9.0*	-7.2	0.5	-3.1
COc1ccc(C(=O)COC(=O)c2ccccc2[N+](=O)[O-])cc1	32.0	0.0	-7.1	2.0	nt	nt
COc1ccc(CN2CCOCC2)cc1OC	10.9	-0.2	-0.1	-7.1	nt	nt
OCCN1CCN(C2CCN(Cc3cccc4ccccc34)CC2)CC1	9.3	-0.2	7.6*	3.6	0.7	9.8
CC(=O)Nc1nc2cc(C)c(C)cc2[nH]1	11.2	0.1	-6.3	-13.5	nt	nt
CCOC(=O)Cc1c(C)c2ccc(N(CC)CC)cc2oc1=O	-14.4	1.1	7.2*	-9.5	0.0	9.8
CCOC(=O)C1=C(CC)OC(N)=C(C#N)C1c1ccc(F)c(Br)c1 (centres undefined)	-8.3	-0.2	0.2	10.2	nt	nt
Nc1nonc1N=NN(CC(=O)Nc1c(Cl)cccc1Cl)c1nonc1N	8.4	0.0	-1.4	-3.0	nt	nt
O=C(Nn1c(=S)[nH]c2ccsc2c1=O)c1ccccc1	6.3	0.2	5.0*	-21.6	0.6	12.9
O=S(=O)(c1ccc(Oc2ccc(S(=O)(=O)N3CCC4(CC3)OCCO4)cc2)cc1)N1CCC2(CC1)OCCO2	-6.4	0.1	8.5*	4.9	-0.2	0.1
CCOC(=O)c1ccc2c(c1)C1C=CCC1C(c1ccc(F)cc1)N2 (centres undefined)	7.5	0.1	-1.2	4.1	nt	nt
O=C1S/C(=C\c2ccc(I)o2)C(=O)N1c1ccccc1	4.9	-0.1	1.4	3.0	nt	nt
CCOC(=O)C1=C(C)Nc2nnnn2C1c1ccc(OC)c(OC)c1 (centres undefined)	-2.4	-0.1	-0.1	0.4	nt	nt
CCCCN1C(=O)C(O)=C(C(C)=O)C1c1ccc(OC)cc1OC (centres undefined)	10.0	0.0	5.2*	-0.8	0.7	11.9
COc1ccc(O)c(/C=N/NC(=O)CCC(=O)Nc2cccc(C)c2)c1	30.4	-0.1	8.7*	22.5	0.2	5.8
CNC(=O)/C(=C\c1ccccc1)NC(=O)c1ccccc1	8.0	-0.2	-0.3	-9.9	nt	nt
COc1nn(C)cc1C(=O)NCC(=O)Nc1ccc2c(c1)Cc1ccccc1-2	7.9	0.1	9.5*	3.6	0.8	9.4
CC(=O)Nc1ccc(NC(=O)COC(=O)c2ccc3c(c2)nc(C)n3-c2ccccc2)cc1	-0.5	-0.1	10.7*	1.9	0.5	7.6
Cc1cc(C)cc(C(=O)Nc2c3c(nn2-c2ccc(F)cc2)CSC3)c1	2.1	0.2	1.3	17.5	nt	nt
CCCCNC(=O)CSc1nc2n[nH]c(C)c2c(=N)n1-c1ccccc1CC	-6.2	-0.2	5.9*	-22.0	0.2	2.9
CCN(CC)CCn1c(N)c(C(=O)Nc2ccccc2C)sc1=S	2.8	-0.1	6.0*	2.0	0.6	10.4
COc1ccc(S(=O)(=O)N(CC(=O)O)c2ccc(Cl)cc2)cc1	7.3	0.2	5.6*	2.6	-1.4	-15.4
O=C(NC1C2CC3CC(C2)CC1C3)c1ccccc1F (centres undefined)	7.3	0.0	0.5	-1.7	nt	nt
